Source: PubChem BioAssay
RECQ1 inh-1: inhibitors of human RECQ1 DNA helicase. RECQ1 DNA unwinding, red fluorescence kinetic read. 240,000 compounds, 0.54% hits. Potency, µM (doses to about 57.3 µM), for inactives: at the top dose activity, negative = inhibition, actives largely listed as inhibitors;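 further: plate controls were vehicle for no effect and no enzyme for full effect; nearly all actives have a fitted effect of over 30% in size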
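RECQ1T1 50 nM; forked duplex (20 bp + 30-nt ss tails) 200 nM, ATP 2 mM final; pH 8.0, 2 mM MgCl2, 2.5 ug/ml poly(dI-dC); 15 min compound preincubation; discontinuous kinetic read over 2 h at RT.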
TR SRC2 fluor cs: alters Texas Red total fluorescence, flagging assay interference | TRb/SRC2 Texas Red total fluorescence interference | Potency, µM (series often up to 106 µM), without a hit: top-dose fluorescence change, negative = quenching | 280,000 compounds, 0.29% hits; active means well fitted curve in either direction with a large enough effect; inconclusive means small, poorly fitted or top-dose-only effect; further: on the % scale 0 is the no-effect control and ±100 the full control effect
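Human TRb ligand-binding domain at 0.6 uM with 20 nM Texas Red SRC2 peptide in Tris buffer containing 1 uM T3 and 5% DMSO, incubated with compound 5 h at ambient temperature. Total fluorescence (555/632 nm) calculated as parallel + 2 × perpendicular.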
ERG-DNA inh: blocks human ERG Ets domain binding to DNA; Potency, µM (highest dose often 76.9 µM), for inactives: at the highest dose FP activity, negative = inhibition, most hits filed as inhibitors; fluorescence polarization, His-ERG Ets domain / labelled DNA; 370,000 compounds, 0.028% hits; AID 624246; P11308; active means well fitted inhibition curve with a large enough effect in the polarisation, with a control signal flat; inconclusive means small, poorly fitted or top-dose-only effect, or effect the other way, or a change in a side signal; inactive means no such curve, though single readings can be large or run the other way; the % refers to the polarisation;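 further: polarization taken with two DNA probes labelled with fluorescein and Texas red; % of control where 0% means no effect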
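His-tagged ERG Ets domain (1 uM in the protein solution; 300mM KCl, 50mM Tris-HCl, 1mM EDTA, 1mM DTT, pH 7.5) received compound, then a probe mix of 5 nM fluorescein-DNA and 100nM Texas-615-DNA. Fluorescence polarization was read for both dyes.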
BLM inh: blocks DNA unwinding by human BLM helicase. P54132. Potency, µM (doses to about 56.1 µM), inactives show at the top dose activity change, negative = inhibition, usual class: inhibitors. 350,000 compounds, 0.2% hits. recombinant BLM DNA unwinding, fluorescence dequenching;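 further: plate controls were vehicle for no effect and no enzyme for full effect; nearly all actives have a fitted effect of over 35% in size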
TRb-SRC2 inh: disrupts binding of human TR beta to SRC2. P10828. TRbeta-SRC2 peptide binding, fluorescence polarization; receptor liganded with 1 µM T3. Potency, µM (series often up to 106 µM), for inactives: at the highest dose activity change, negative = inhibition, hits mostly inhibitors. 280,000 compounds, 0.065% hits. AID 1469;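 further: plate controls were bound peptide for no effect and peptide without receptor for full effect; nearly all actives have a fitted effect of over 50% in size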
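Fluorescence polarization of 20 nM Texas Red SRC2 peptide (20-aa NR interaction domain) bound to 0.6 uM human TRb ligand-binding domain, with 1 uM T3, after 5 hr at ambient temperature; inhibition seen as decreased polarization.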
GoLoco inh red: inhibitors of human Gai1-RGS12 GoLoco interaction (red fluorophore); P63096; Gai1:RGS12 GoLoco peptide FP, rhodamine, 10 min; Potency, µM (highest dose often 61.6 µM), for the others: at the highest dose activity, negative = inhibition, actives largely listed as inhibitors; 230,000 compounds, 0.44% hits; active means well fitted inhibition curve with a large enough effect, not every such curve was filed as active; inactive means no such curve, though single readings can be large or run the other way; further: on the % scale 0 is the no-effect control and ±100 the full control effect; nearly all actives have a fitted effect of over 30% in size
Target sequence (P63096 whole entry, looked up): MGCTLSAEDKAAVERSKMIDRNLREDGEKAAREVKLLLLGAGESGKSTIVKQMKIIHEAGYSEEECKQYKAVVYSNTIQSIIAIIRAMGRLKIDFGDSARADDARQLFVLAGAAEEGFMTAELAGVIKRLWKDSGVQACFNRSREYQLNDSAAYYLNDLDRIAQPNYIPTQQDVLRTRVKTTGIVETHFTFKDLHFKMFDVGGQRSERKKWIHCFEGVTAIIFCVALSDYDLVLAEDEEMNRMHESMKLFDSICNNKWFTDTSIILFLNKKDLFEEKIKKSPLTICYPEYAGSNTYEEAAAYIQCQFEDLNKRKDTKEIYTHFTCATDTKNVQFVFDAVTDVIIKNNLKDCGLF
RECQ1 conf: confirmation of human RECQ1 helicase inhibitors. AID 2708. Potency, µM (doses to about 229 µM), without a hit: at the highest dose activity change, negative = inhibition, most hits filed as inhibitors. 610 compounds, 28% hits. shares compounds with RECQ1 inh-1. RECQ1 helicase DNA unwinding, fluorescence; further: on the % scale 0 is the no-effect control and ±100 the full control effect; nearly all actives have a fitted effect of over 45% in size
RECQ1 ADP FP: displaces ADP in a fluorescence polarization counter-screen for RECQ1 hits; shares compounds with RECQ1 inh-1; Potency, µM (series often up to 228 µM), inactives show at the top dose activity change, negative = inhibition, usual class: inhibitors; ADP fluorescence polarization displacement counterscreen; 530 compounds, 27% hits; further: on the % scale 0 is the no-effect control and ±100 the full control effect; nearly all actives have a fitted effect of over 45% in size
RECQ1 inh-2: blocks human RECQ1 DNA unwinding | shares compounds with RECQ1 inh-1 | recombinant RECQ1 DNA unwinding, red fluorescence | Potency, µM (series often up to 119 µM), for inactives: top-dose activity, negative = inhibition, actives largely listed as inhibitors | 1,100 compounds, 15% hits | AID 504841; further: on the % scale 0 is the no-effect control and ±100 the full control effect; nearly all actives have a fitted effect of over 50% in size
Active calls of the source: *; [ ] = another dose, or the depositor's remark. Hits are enriched below; roughly 0.71% of the tested compounds scored in any of these assays. Unless noted, the call rests on the fitted dose curve; in most records, active means well fitted curve in the direction sought with a large enough effect; inconclusive means small, poorly fitted or top-dose-only effect, or another doubt; inactive means no such curve, though single readings can be large; an effect the other way counts as inactive or inconclusive. Potency means the concentration at half of the fitted maximal effect.

CN(C)/C=C/C(=O)c1ccc(Br)cc1 was read as RECQ1 inh-1 inconclusive, TR SRC2 fluor cs -1%, ERG-DNA inh 3%, BLM inh -4%, TRb-SRC2 inh 2%, GoLoco inh red 21% and RECQ1 inh-2 -30%.
Screening CCCCCCCCCCCCO returned TR SRC2 fluor cs -3%[201 µM] and TRb-SRC2 inh 4%[201 µM].
COc1ccc(Oc2ncc3nc(CCc4ccccc4)c(=O)n(C[C@H]4CCCO4)c3n2)cc1 was read as RECQ1 inh-1 1%, BLM inh -7% and GoLoco inh red -1%.
For Cn1ccc2cc(S(=O)(=O)N3CCCN(C(=O)Nc4ccc(Br)cc4)CC3)ccc21 the results were TR SRC2 fluor cs -6%, ERG-DNA inh 1%, BLM inh -3% and TRb-SRC2 inh 5%.
Screening CO[C@@H]1COC(=O)CCC[C@@H](C)[C@H](OC)COC(=O)CCC[C@H]1C returned RECQ1 inh-1 inactive[11.5 µM], TR SRC2 fluor cs 0%[11.2 µM], BLM inh -2%[12.4 µM] and TRb-SRC2 inh 7%[11.2 µM].
O=c1cc(-c2ccc(F)cc2)nc(SCc2nc(-c3ccc(Cl)cc3)no2)[nH]1 was read as TR SRC2 fluor cs 3%, ERG-DNA inh 5%, BLM inh -10% and TRb-SRC2 inh -8%.
Screening CC(=O)Oc1ccc(N2C(=O)C3C(C2=O)C(C(=O)c2ccc(Cl)cc2)N2CCCC32)cc1 (configuration not stated) returned RECQ1 inh-1 -4%, TR SRC2 fluor cs 0%, ERG-DNA inh 34%, BLM inh 1%, TRb-SRC2 inh -4% and GoLoco inh red 15%.
For COc1ccc(-n2cccc2/C=C2\C(=N)N3N=C(c4ccco4)SC3=NC2=O)cc1 the results were RECQ1 inh-1 inconclusive, TR SRC2 fluor cs inconclusive, ERG-DNA inh 14%, BLM inh 13µM*, TRb-SRC2 inh inconclusive, GoLoco inh red 36% and RECQ1 inh-2 7.1µM*.
For Cc1ccc(N=C2NC(=O)/C(=C/C=C/c3ccco3)S2)cc1 the results were RECQ1 inh-1 18µM*, TR SRC2 fluor cs 40µM*[quencher], ERG-DNA inh 12%, BLM inh 16µM*, TRb-SRC2 inh inconclusive, GoLoco inh red 25%, RECQ1 conf inconclusive and RECQ1 inh-2 inconclusive.
Screening COc1ccc(C(=O)Nc2nc(-c3ccc([N+](=O)[O-])cc3)c(-c3ccc(OC)cc3)s2)cc1 returned RECQ1 inh-1 inconclusive, TR SRC2 fluor cs 1%, ERG-DNA inh 5%, BLM inh -7%, TRb-SRC2 inh 6%, GoLoco inh red -5% and RECQ1 inh-2 -26%.
Screening COc1cc(C(C)=O)ccc1COc1ccc(C(=O)OCC(=O)NC2CCS(=O)(=O)C2)cc1OC (configuration not stated) returned RECQ1 inh-1 32µM*, TR SRC2 fluor cs -1%, ERG-DNA inh -5%, BLM inh 0%, TRb-SRC2 inh -4%, GoLoco inh red -5% and RECQ1 inh-2 -9%.
`Nc1ccc(-c2nc3ccc(N)cc3[nH]2)cc1` gave RECQ1 inh-1 35µM*, TR SRC2 fluor cs -6%, ERG-DNA inh 27%, BLM inh -26%, TRb-SRC2 inh 6%, GoLoco inh red 5% and RECQ1 inh-2 inconclusive.
`O=C(C1=NN[C@@H]2C(=O)N(c3cccc(C(F)(F)F)c3)C(=O)[C@H]12)C(c1ccccc1)c1ccccc1` gave RECQ1 inh-1 28µM*, TR SRC2 fluor cs 0%, ERG-DNA inh -9%, BLM inh -12%, TRb-SRC2 inh 13%, GoLoco inh red 13% and RECQ1 inh-2 -20%.
For Cc1ccc(C)n1Cc1ccc(C(=O)O)cc1 the results were RECQ1 inh-1 7.1µM*, TR SRC2 fluor cs inconclusive, ERG-DNA inh 2%, BLM inh 85%, TRb-SRC2 inh 11%, GoLoco inh red -6% and RECQ1 conf 20µM*.
CCN(CC)c1ncnc2c1cnn2-c1cc(Cl)ccc1C was read as TR SRC2 fluor cs -2%, ERG-DNA inh 2%, BLM inh -4% and TRb-SRC2 inh 0%.
Screening CO[C@@H]1COC(=O)C/C=C\[C@@H](C)[C@H](OC)COC(=O)[C@H](COCc2ccccc2)NC(=O)C/C=C\[C@H]1C returned RECQ1 inh-1 inactive[11.5 µM], TR SRC2 fluor cs -23%[11.2 µM], BLM inh 1%[12.4 µM] and TRb-SRC2 inh -1%[11.2 µM].
For Cc1onc(-c2ccccc2Cl)c1C(=O)NCc1ccco1 the results were RECQ1 inh-1 20µM*, TR SRC2 fluor cs -17%, BLM inh -26%, TRb-SRC2 inh -7%, GoLoco inh red 26%, RECQ1 conf 40µM*, RECQ1 ADP FP 45µM* and RECQ1 inh-2 1%.
Screening Cc1ccccc1NC(=O)c1cccc(C(=O)Nc2ccccc2C)n1 returned ERG-DNA inh -2% and BLM inh -1%.
Screening Cc1ccc(O)c(N=Cc2cc(Cc3ccccc3)cc([N+](=O)[O-])c2O)c1 returned RECQ1 inh-1 13µM*, TR SRC2 fluor cs -17%, ERG-DNA inh 0%, BLM inh -22%, TRb-SRC2 inh -6%, GoLoco inh red 183%, RECQ1 conf 56µM*, RECQ1 ADP FP 45µM* and RECQ1 inh-2 inconclusive.
For Cc1cccc(N2CCN(S(=O)(=O)c3ccc4c(c3)C(C(C)C)C(=O)N4)CC2)c1C (configuration not stated) the results were TR SRC2 fluor cs -4%, ERG-DNA inh -8%, BLM inh -11% and TRb-SRC2 inh 0%.
`COc1ccccc1NC(=O)/C=C\c1ccco1` gave ERG-DNA inh 12% and BLM inh -7%.
Screening C/C(N)=C(/C#N)C(=O)COC(=O)C1Cc2ccccc2CN1S(C)(=O)=O (configuration not stated) returned RECQ1 inh-1 inconclusive, TR SRC2 fluor cs -2%, ERG-DNA inh -4%, BLM inh -15%, TRb-SRC2 inh 1%, GoLoco inh red -4% and RECQ1 inh-2 inconclusive.
